Tb PFK block: qHTS Assay to Find Inhibitors of T. brucei phosphofructokinase | ATP-dependent 6-phosphofructokinase (Trypanosoma brucei brucei), O15648 | T. brucei PFK, ADP-Glo luminescence | Potency, µM (series often up to 57.5 µM), for inactives: at the highest dose activity, negative = inhibition, most hits filed as inhibitors | 330,000 compounds, 0.17% hits | AID 485367, 2010; active = well fitted inhibition curve with a large enough effect; inconclusive = small, poorly fitted or top-dose-only effect, or effect the other way;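 also: potency is read from the fitted curve at half-maximal effect; 0% = uninhibited 1x PFK enzyme wells and -100% = no-enzyme wells; nearly all actives have a fitted effect of over 60% in size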
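1.25 nM PFK with 0.5 mM F6P and 0.1 mM ATP in 0.1 M TEA pH 8.0, 5 mM MgCl2, incubated 45 min at room temperature; ADP measured by ADP-Glo luminescence; compounds titrated up to 57 uM.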
TSG101-PTAP inh: qHTS Assay for Iinhibitors of HIV-1 Budding by Blocking the Interaction of PTAP/TSG101 | 340,000 tested, under 10 active | Tumor susceptibility gene 101 protein (Homo sapiens), Q99816 | Fluorescence polarization, FITC-PTAP peptide / Tsg101 binding | Potency, µM (series often up to 115 µM), for the others: top-dose activity change, negative = inhibition, most hits filed as inhibitors; active = well fitted inhibition curve with a large enough effect in the main read-out, with a control signal flat, not every such curve was filed as active; inconclusive = small, poorly fitted or top-dose-only effect, or effect the other way, or a change in a side signal; inactive = no such curve, though single readings can be large or run the other way; also: potency is read from the fitted curve at half-maximal effect; % of control where 0% means no effect
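Steps: Tsg101 binding domain dispensed (10 uM final), compounds pinned in DMSO, FITC-labeled PTAP-motif peptide added (50 nM final); after 20 min binding at room temperature, polarization measured.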
KCNH2 3.1 inh: qHTS for Inhibitors of KCHN2 3.1: Mutant qHTS. Potassium voltage-gated channel subfamily H member 2, brain isoform KCNH2 3.1 (human). U2OS KCNH2 3.1, thallium flux FluxOr; active compounds read low. activity change, % (tested at about 1.8 µM). 340,000 compounds, 0.95% hits. AID 720553, 2013;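 active = maximum activity change below -70%; inconclusive = maximum activity change from -70% to -50%; inactive = maximum activity change above -50%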;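 also: thallium influx rate constant from kinetic fluorescence after stimulation buffer; % is scaled to controls: 0 for no effect and ±100 for the full control effect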
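Normalized rate constant (relative to positive and negative DMSO controls) derived from a 2 min kinetic fluorescence read after stimulation; U2OS cells expressing the 3.1 isoform via virus at 1.77 x 10^8 /mL.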
KCNH2 WT inh: qHTS for Inhibitors of KCHN2 3.1: Wildtype qHTS; activity change, % at 1.84 µM; U2OS, BacMam KCNH2, thallium flux FluxOr; active compounds read low; 340,000 compounds, 0.37% hits; AID 720551, 2013; Voltage-gated inwardly rectifying potassium channel KCNH2 (Homo sapiens), Q12809;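 active = maximum activity change below -70%; inconclusive = maximum activity change between -70% and -50%; inactive = maximum activity change above -50%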; also: % is scaled to controls: 0 for no effect and ±100 for the full control effect
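U2OS cells transduced with wild-type KCNH2 virus are loaded with FluxOr dye for 45 min, and thallium flux is measured in kinetic reads before and after stimulation buffer. Rate constants are normalized to DMSO controls.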
Numbers without * were called inactive; i = inactive; ? = inconclusive; nt = no result shown; ! = a repeat was not active. Shown are actives, neighbours in structure and some others; about 1.2% of the full set was active somewhere.

SMILES | Tb PFK block | TSG101-PTAP inh | KCNH2 3.1 inh | KCNH2 WT inh
OCC[C@@H]1C[C@H](O)[C@@H](O)[C@@]2(CCc3ccccc3O2)O1 | 3% | 2% | 16 | -2
Cc1cccc(OCC(=O)Nc2ccc3c(c2)nc(CN2CCCCC2)n3C)c1 | 1% | -4% | -15 | 15
COc1ccc(N2CCN(CCCNC(=O)c3cc4sccc4n3C)CC2)cc1 | -1% | -3% | -94* | -109*
COc1ccc(N2CCN(c3ccnc4cc(Cl)ccc34)CC2)cc1 | -2% | -2% | -81* | 7
CC(C)N(C(=O)CN1CCN(C(=O)C2COc3ccccc3O2)CC1)C(C)C (stereo not drawn) | 0% | 0% | 19 | -21
Cc1ccc(S(=O)(=O)N(C)Cc2ccc(C(=O)N/N=C/c3ccc(OC(F)F)cc3OC(F)F)cc2)cc1 | -7% | -4% | -75* | -25
Cc1ccc(-c2csc(NC(=O)c3cc([N+](=O)[O-])ccc3N3CCOCC3)n2)cc1 | -6% | -4% | -7 | -108*
CCCN1CCc2c(sc(NC(=O)CCS(=O)(=O)c3ccccc3)c2C(=O)OC)C1 | 1% | 1% | nt | -22
Cc1nn(C)c(C)c1CNC(=O)c1cc2n(n1)C(C(F)(F)F)CC(c1cccs1)N2 (stereo not drawn) | -1% | -4% | -2 | 2
Cc1ccc(CNC(=O)c2ccc(N3CCC4(CC3)CC(c3cccc(Br)c3)=NO4)c([N+](=O)[O-])c2)cc1 | -5% | -4% | 5 | -4
COc1ccccc1C1c2[nH]c3ccccc3c2C[C@H]2C(=O)N(C3CCN(Cc4ccccc4)CC3)CC(=O)N12 (stereo partly drawn) | 8% | 0% | -37 | -106*
CCN(CC)C(=O)CSc1nc2c(c(-c3cccnc3)c1C#N)CCCC2 | 9% | 1% | nt | 8
Cc1ccc(-n2cccn2)c(CN2CCCC(C(=O)c3ccc4c(c3)OCO4)C2)c1 (stereo not drawn) | 2% | -1% | -94* | ?
Clc1ccc(-c2nnc(CSc3nnc(-c4cccs4)n3Cc3ccccc3)o2)cc1 | 4% | -6% | -86* | -125*
COc1ccc(C2c3[nH]c4ccccc4c3C[C@H]3C(=O)N(C4CCN(Cc5ccccc5)CC4)CC(=O)N23)cc1OC (stereo partly drawn) | 5% | 0% | ? | -18
CN(CC(=O)Nc1cc(Cl)ccc1-n1cncn1)Cc1ccccc1N1CCOCC1 | nt | nt | -7 | 20
Cc1cccc(CCNS(=O)(=O)c2ccc(S(=O)(=O)N3CCC(C)CC3)cc2)c1 | nt | -3% | -79* | -6
CC1CCN(c2ccc(C=O)o2)CC1 | 12% | -2% | -196* | nt
C=CCc1cc(OC)ccc1OCC(O)CN1CCN(c2ccc(OC)cc2)CC1 (stereo not drawn) | 11% | 0% | -82*! | 60
Cc1ccc(Nc2nc(N)nc(CN3CCN(Cc4ccc5c(c4)OCO5)CC3)n2)c(C)c1 | 2% | -7% | ? | 7
Oc1ccc(C[C@H]2CNC(=S)N2CC2CCCN2C[C@H](Cc2ccc(O)cc2)N2C[C@H](Cc3ccccc3)N(CC3CCCCC3)C2=S)cc1 (stereo partly drawn) | nt | -2% | -45 | -18
CCCn1c(SCC(=O)c2cc(C)n(-c3cc(C)on3)c2C)n[nH]c1=O | 8% | 3% | 10 | -2
CCCCCn1c(=O)[nH]c2cc(C(=O)NCCCN(CC)CC)ccc2c1=O | -3% | -10% | -84* | 5
O=C(Nc1ccc(F)cc1)C1CCCN1S(=O)(=O)c1ccc(Br)cc1 (stereo not drawn) | -8% | -7% | 9 | -1
CCOc1ccc2nc(NC(=O)CSc3nc4ccccc4c(=O)n3Cc3ccco3)sc2c1 | 20% | -6% | -97* | ?
SMILES | Tb PFK block | TSG101-PTAP inh | KCNH2 3.1 inh | KCNH2 WT inh
Cc1ccc(N2C(=O)c3ccc(C(=O)N4CCN(Cc5ccccc5)CC4)cc3C2=O)cc1 | -4% | -1% | -202* | -145*
C=CCN1C(=O)/C(=C\C=C2\N(C)c3ccccc3C2(C)C)SC1=S | 15% | ? | -40 | i
C=CCn1c(SC(C)C(=O)Nc2ccc(F)c(F)c2F)nnc1C1CC1 (stereo not drawn) | 1% | -4% | -128* | -8
CCOc1cc(S(=O)(=O)N2CCC(Cc3ccccc3)CC2)c(OCC)cc1-n1cnnn1 | 1% | -11% | -5 | -8
O=c1[nH]c(CN2CCN(C/C=C/c3ccccc3)CC2)nc2cc(Cl)ccc12 | -8% | -8% | -99* | -110*
CN1CCN(S(=O)(=O)c2cccc(C(=O)N(C)C(c3ccccc3)c3ccccc3)c2)CC1 | -2% | -3% | -75* | 11
CCOC(=O)c1[nH]c(C)c(C(=O)OCC(=O)N2CC(=O)Nc3ccccc32)c1C | -1% | -1% | 7 | 1
CCOc1ccc2cc(C3CC(c4ccco4)=NN3S(=O)(=O)c3ccccc3)c(Cl)nc2c1 (stereo not drawn) | 0% | 0% | -18 | 8
CCOC(=O)N1CCN(Cc2nc(N)nc(Nc3ccc(OCC)cc3)n2)CC1 | 1% | 0% | -86* | 0
CC(=O)Nc1ccc(N2C(=O)c3ccc(S(=O)(=O)c4ccc(C(=O)O)cc4)cc3C2=O)cc1 | -3% | -4% | 22 | -168*
C[C@H]1C=C(C(=O)NC2CC2)O[C@@H](OCc2ccc(CO)cc2)C1 | -6% | 1% | -19 | 8
Cc1nc(N2CCN(Cc3ccc4c(c3)OCO4)CC2)c2cc(-c3ccccc3)sc2n1 | -4% | 1% | -21 | 13
CCC(Sc1nc2cc3c(cc2c(=O)n1Cc1ccco1)OCO3)C(=O)Nc1ccccc1OC (stereo not drawn) | 2% | -2% | nt | -3
Cc1ccc(Nc2nc(-c3c(C)nc4ccccn34)cs2)cc1 | -2% | -1% | -78* | -24
CCOc1ccc(CCN2C(=S)N([C@@H](Cc3ccc(O)cc3)CN3CCCC3CN3C(=S)NC[C@@H]3Cc3ccc(O)cc3)C[C@@H]2CC(C)C)cc1 (stereo partly drawn) | nt | -1% | -28 | -80*
COc1ccc(CCNCCC(c2ccccc2)c2ccccc2)cc1OC | nt | nt | -33 | 4
CCn1c(C(=O)NC2CCC(C)CC2)cc2sccc21 (stereo not drawn) | 2% | -1% | -2 | -233*
Cc1c(NC(=O)COC(=O)CSc2ccc([N+](=O)[O-])cc2)c(=O)n(-c2ccccc2)n1C | -9% | -4% | 2 | 9
Clc1ccc2nnc(Cl)n2n1 | 2% | -1% | -183* | -220*
O=C(c1cc2ccccc2oc1=O)N1CCN(c2ccc(N3CCOCC3)nn2)CC1 | -6% | 0% | -88* | -10
Cc1c(C)n2c(SCC(=O)N3CCOCC3)nnc2[nH]c1=O | 10% | -2% | 13 | -10
Cc1[nH]c2ccc(C(=O)O)cc2c1C | -4% | -5% | 0 | -2
Cc1ccc(OCC(=O)N(Cc2ccco2)c2c(N)n(Cc3ccccc3)c(=O)[nH]c2=O)cc1C | 0% | 1% | 3 | -7
CCOC(=O)C1(Cc2ccccc2C(F)(F)F)CCN(CC2CC2)CC1 | 2% | -4% | -12 | 7
COc1ccc(C(=O)N/N=C/c2ccc(OC)c(CN3CCN(c4ccc(F)cc4)CC3)c2)cc1 | -3% | -1% | -110* | -168*
